According to publication PMC13494018:
A number with no mark means an inactive call. How the calls were made is not given here.

B1: d8r1_design_ppi_479_dldesign_0_cycle0_af2pred (protein)
chain: EELAKEARELAKRGIEDPEKAPEAGRKIAELAAKAVAEGDSEAAAEAVAELTRLHKANPEAGREALILMAQKIAKVAREK
B2: d8r1_design_ppi_384_dldesign_0_cycle1_af2pred (protein)
chain: SAKEAAAKAARNAAAAAKKADEAGFNPKVIASLAKAAGEEALVSPESVEAAEEAAKIAEKYPSKEAQEAAKYAKELAKAAKAKAA
B3: d8r1_design_ppi_877_dldesign_0_cycle1_af2pred (protein)
chain: ALAAEAAAAIAKARELLKEIKETGKESKSESVRRFAEGVARKVQALIDQAEAAAADPATALALAKAALKLAEEGLAAVKTLKKAYEE
B4: d8r1_design_ppi_499_dldesign_0_cycle0_af2pred (protein)
chain: GMARSLQRAAENTAARAAEYLRDPAKAEIGRNALAAAAALTEKAAAEAGLSPEEAAAAAAATRAATLAAAA
B5: d8r1_design_ppi_1130_dldesign_0_cycle0_af2pred (protein)
chain: SAEEAEKAAKELIELAKKAAEDPSYIPEAAALAAKHIGTPEARTALAEAIKILMQKSPELAKQFLAAFSAALAALRAAA
B6: d8r1_design_ppi_1130_dldesign_0_cycle1_af2pred (protein)
chain: SMEEAEKAAKEIIELAKKAAEDPSYIDELAALAAKYIGSPEAKEALAEAIKILSKKSPELAKQFLAKYSAALAALRAAA
B7: d8r1_design_ppi_243_dldesign_0_cycle1_af2pred (protein)
chain: DQNLKGALLIGQANAYAVAAAKAAAAAGAPAAEVQAAIDKVRAMTAEAGKLSPSLASTAERVAAIEGARLAAAA
B8: d8r1_design_ppi_254_dldesign_0_cycle1_af2pred (protein)
chain: AAAQAAAAEALRKVREAFSEAIALTVKNPEEGEKKFKEAEKLAEAAVKEQKAVDPAVGAALAKQVEATVKSAKEIMELIKKAKE
B9: d8r1_design_ppi_408_dldesign_0_cycle1_af2pred (protein)
chain: ASAEAKKKALELIKKAVALTSQGLAKGDKALVKKGLEYAKKAKEEAAKSADAATLLKAVDNVEAMAKTVLDAL
B10: d8r1_design_ppi_86_dldesign_0_cycle1_af2pred (protein)
chain: GARAAALAAAAALNAAAAKADAAAAKAYGRAAVAAARAYFAGADGAELLALVAKVGAEDPAVAADILAIATAALAAAA
B11: d8r1_design_ppi_997_dldesign_0_cycle1_af2pred (protein)
chain: ALSDAQSFVKAAKAAAEKAKELAKKDPEVAAKAVETAKKLAEAAVKASPEAKPQAEEAKKLAEEAKKVVEEAKKKAA
B12: d8r1_design_ppi_307_dldesign_0_cycle0_af2pred (protein)
chain: EEARAEALAAEAAATAAALLAAARATDPRADIAAGAAALTAAAREAAALSPAAAAKVRAVIATFMAEALKLMDS
B13: d8r1_design_ppi_254_dldesign_0_cycle0_af2pred (protein)
chain: AAAKALAEAALREVGSALSEAISLTSKDPKKGEEKFKEAEALAKAKVAEMEAIDPAVGAALKAAVDALLAQTKLIMEKIKEAKK
B14: d8r1_design_ppi_793_dldesign_0_cycle1_af2pred (protein)
chain: GISPESAKKLAKQMLEDALKAAEEARKLIKEGATPEEVQKAIRGAQAAADAAEALAKVDPAVAPYAKKAKAAVEEARKLAK
B15: d8r1_design_ppi_219_dldesign_0_cycle0_af2pred (protein)
chain: GERIKRNAEIVAATYAEVAALAAGEKEATARRAAGLLAAGAMSPEGREEYLAEALALAAEVGAEAAALVAEAAAAI
B16: d8r1_design_ppi_423_dldesign_0_cycle1_af2pred (protein)
chain: DESDKNMELLTKAGAATSELVAKARADAKAAAAEGPEAVKAVAEEHSAKIKEVAEKLGKESSKSASFKGLIETATKTIKAYADAVVA
B17: d8r1_design_ppi_987_dldesign_0_cycle0_af2pred (protein)
chain: QAVLDKANELLAKAMKLFGKLSPENYAAALAAADAAIAAAKELQKEDPELGAALLASAEALKAAIKAKAA
B18: d8r1_design_ppi_167_dldesign_0_cycle0_af2pred (protein)
chain: SSEERYAEAAKLLAETAAKAAALIAKNPAVAEAAKEMQRYAARAAAALVAGDEEKAKEYKKKMEEALAKAEALVA
B19: d8r1_design_ppi_23_dldesign_0_cycle1_af2pred (protein)
chain: DAEEKKKLAKKMEEMAKKVAAAGKAVPAVKAEADATAKALKAMAKLALEGSLEDAKSLLKAGEAAAKRVLEKAKAAAAAAA
B20: d8r1_design_ppi_1104_dldesign_0_cycle1_af2pred (protein)
chain: DDLLKQAQATLKQAAALAATVSLAAASDFNAAMFLMRNPKNIPQAIKYAQQGAALAAASAKAPQIKALADEAVKLMKALAKAAAA
B21: d8r1_design_ppi_307_dldesign_0_cycle1_af2pred (protein)
chain: MMEEAEKIAEEAKKTADELLAQAKKGDPKPYVNQGFAELNKLLQEAAKLSPEAAEKVKEVLAEFRKQASKILDS
B22: d8r1_design_ppi_128_dldesign_0_cycle1_af2pred (protein)
chain: AQLEQIKAQAKKEIEEALEYAKKAKTDPSYLAKALGHLNKASQLAKQLPNAEEVKAEIDKAISAAIAGDYETVKKEAEEAIKLLEKD
B23: d8r1_design_ppi_128_dldesign_0_cycle0_af2pred (protein)
chain: EELEKLKEEAKKEIKEALEYTEKAKEDPDYLAKALGHLNKARQLAAKLPSAEEVKKEIDKMISAAMAGDVEKAKEYAEKAIKLLEKD
B24: d8r1_design_ppi_573_dldesign_0_cycle1_af2pred (protein)
chain: SAEQAALEAKAKEAALKAWEAAKQYKKTGYQEFKDAAKEYAYAAIAYFRGDTAAGKKYRDAADKLWAKAQAIAAA
B25: d8r1_design_ppi_1481_dldesign_0_cycle0_af2pred (protein)
chain: SSEANDAALKEGMALASATLAQARALIAAGGAAAAAAAAALAEAAVARLRELGAKYPQRAASFAALGEALRREVARLAA
B26: d8r1_design_ppi_1244_dldesign_0_cycle1_af2pred (protein)
chain: EEEAEKERERYEKAYYFAKAAIAAASSGLPAAVAAAKAFLQKAGEEIPEFLPAAKAATTAAEITAVATKVAAYAAAKIS
B27: d8r1_design_ppi_669_dldesign_0_cycle1_af2pred (protein)
chain: AAAAAAANVRKVGEVSIEYVERVDAVSGANFAAGAFRGLATLLPPEVAKHAAAAAEKVRETGEKETKEALIETIRTTTAEIAALIEA
B28: d8r1_design_ppi_684_dldesign_0_cycle1_af2pred (protein)
chain: AAAEEAEEKKYAMAKAAGAAASEIAKIDPALGRKVAIAAGEALSVDLETSYKILTDTLTEVAETGSPEAAAEAQKALDAVEAAYKA
B29: d8r1_design_ppi_56_dldesign_0_cycle0_af2pred (protein)
chain: EAEKALKEAAEKIKKAAKEAEKDPEKAVEYFSEALAYAMRTAIKYPEIAAALGAAAAGLAEGAREAKKDVEKGVKIAEKAAKELEKA
B30: d8r1_design_ppi_623_dldesign_0_cycle1_af2pred (protein)
chain: AAAAAAADAAAAALLDAAAAAAKAAVELTPEEAAAVLGAIAAAAATALALAKDPAAKAKLLATASEVANTAAQNLSQAVRREEE
B31: d8r1_design_ppi_146_dldesign_0_cycle1_af2pred (protein)
chain: YAQKIREAAEKLKSPEKKATLNAFADIAAKLEAEAKKAAAKDPAEGAKKLTAAKNLAAGALKLAEAKKEEE
B32: d8r1_design_ppi_789_dldesign_0_cycle1_af2pred (protein)
chain: ALEERLRAALEAARELRERGVEEGWSPGELANAVLALAKEAGLPLEAQNTLAAAAMVPGERAEILLEKAEEIV
B33: d8r1_design_ppi_855_dldesign_0_cycle1_af2pred (protein)
chain: GTGKNLIKVLETSAEKTAALAAELAPDPAAATALADAFEASAKGFAAIAKELGTEAEVKPAAEKAIKKVRDALDKALAAAAA
B34: d8r1_design_ppi_1215_dldesign_0_cycle1_af2pred (protein)
chain: AEEVGRMALTAAEAGERIALEKVKDPATAAEGAALAKVAADALKAAAEKVPEVAERLNKAATELYKKVADAA
B35: d8r1_design_ppi_179_dldesign_0_cycle1_af2pred (protein)
chain: MESARNAAEGIAKAAEENPESGARLGKGAVEVLAKRDIEAAVEAARLAAELSKEAGKEEVAEVMKKLAEEAEKKL
B36: d8r1_design_ppi_1041_dldesign_0_cycle1_af2pred (protein)
chain: MEEKEEEEAKKAAKAAVDAATKVAEKAAKASTPEVAKKLTAAAKGLKGATELLAKINPKNAAAFAKAAAERFTKIAEKAVKDAA
B37: d8r1_design_ppi_59_dldesign_0_cycle0_af2pred (protein)
chain: MSELAEEAIKALVAAHNAAAALAALGRTAEAAALSRQASEAFGKAFKALQEGDEETAKKYLEELKAIAAKAAEAAAAAAAAAAAA
B38: d8r1_design_ppi_1260_dldesign_0_cycle1_af2pred (protein)
chain: MTAEEALAEMEKLTKEMKEVSPLAGNAMEAHLNKAKELVAAVAAEDPEKAAEVAAKSYEQAKALYKAMKEMIEEEKKEKELA

Target: PDL1, Q9NZQ7
Sequence (Q9NZQ7 whole entry): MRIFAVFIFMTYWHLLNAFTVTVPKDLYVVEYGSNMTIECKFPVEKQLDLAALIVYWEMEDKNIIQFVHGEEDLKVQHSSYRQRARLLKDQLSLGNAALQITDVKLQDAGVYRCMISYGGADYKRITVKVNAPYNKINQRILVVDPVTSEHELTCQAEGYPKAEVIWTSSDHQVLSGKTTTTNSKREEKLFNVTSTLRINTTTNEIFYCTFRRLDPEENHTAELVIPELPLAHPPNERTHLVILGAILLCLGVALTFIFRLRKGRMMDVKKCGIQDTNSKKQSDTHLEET

| Binder | binding in a display sort |
| --- | --- |
| B1 | not found |
| B2 | not found |
| B3 | not found |
| B4 | not found |
| B5 | not found |
| B6 | not found |
| B7 | not found |
| B8 | not found |
| B9 | not found |
| B10 | not found |
| B11 | not found |
| B12 | not found |
| B13 | not found |
| B14 | not found |
| B15 | not found |
| B16 | not found |
| B17 | not found |
| B18 | not found |
| B19 | not found |

| Binder | binding in a display sort |
| --- | --- |
| B20 | not found |
| B21 | not found |
| B22 | not found |
| B23 | not found |
| B24 | binds (active) |
| B25 | not found |
| B26 | not found |
| B27 | not found |
| B28 | not found |
| B29 | not found |
| B30 | not found |
| B31 | not found |
| B32 | not found |
| B33 | not found |
| B34 | not found |
| B35 | not found |
| B36 | not found |
| B37 | not found |
| B38 | not found |
